From PubChem
Platelet DG rel = inhibitors of platelet dense granule secretion, primary screen, cell-based, MLPCN, human platelets; human platelet-rich plasma, SFLLRN dense granule ATP release, luminescence; inhibition, %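 (compounds screened at 7.5 µM in platelet-rich plasma)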; 0.22% of 300,000 active;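 active = mean replicate score, as percent of positive control, at or above 50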
TPT1 inh = Candida albicans TPT1 enzyme inhibitors, primary screen, biochemical, fluorescence polarization | tRNA 2'-phosphotransferase TPT1 (Candida albicans SC5314) | recombinant caTPT1, FP RNA substrate dephosphorylation | inhibition, % at 5 µM | 0.81% of 300,000 active | AID 1962, 2009;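 active = inhibition above the mean of all tested compounds plus 3 SD, set per screening campaign, cut at about 24% in these data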
PHOSPHO1 inh = PubChem AID 1565. inhibition, % at 13.3 µM. Phosphoethanolamine/phosphocholine phosphatase (Homo sapiens), Q8TCT1. 1.1% of 290,000 active. recombinant PHOSPHO1, absorbance phosphatase assay; in the data active = inhibition above about 60%
Target sequence (Q8TCT1 whole entry, looked up): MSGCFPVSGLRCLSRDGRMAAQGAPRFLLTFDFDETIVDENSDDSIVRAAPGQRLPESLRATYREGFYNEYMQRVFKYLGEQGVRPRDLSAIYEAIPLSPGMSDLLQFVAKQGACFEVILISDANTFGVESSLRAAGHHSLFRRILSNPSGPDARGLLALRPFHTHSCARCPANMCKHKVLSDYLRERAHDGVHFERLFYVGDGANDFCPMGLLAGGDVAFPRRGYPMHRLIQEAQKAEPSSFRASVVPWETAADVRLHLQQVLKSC
WT yeast gro inh = growth inhibition of WT strain, primary screen, mitochondrial fusion inhibitor project, WT and mutant strains, chemical genetic | 2.1% of 190,000 active | mitochondrial fusion phenotypic screen | inhibition, % at 10 µM; in the data active = inhibition above about 58%; tested in S. cerevisiae
Rtt109 HAT inh = inhibitors of C. albicans Rtt109/Vps75 HAT, primary screen, biochemical, ThioGlo CoA-SH fluorescence, plate reader; Histone acetyltransferase RTT109 (Candida albicans (strain SC5314 / ATCC MYA-2876)), …; purified Rtt109/Vps75, 4 h; inhibition, % at 34.9 µM; 0.16% of 330,000 active; AID 540336, 2011;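 active = inhibition of at least 50% in every replicate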
Target sequence (Q5AAJ8 whole entry, looked up): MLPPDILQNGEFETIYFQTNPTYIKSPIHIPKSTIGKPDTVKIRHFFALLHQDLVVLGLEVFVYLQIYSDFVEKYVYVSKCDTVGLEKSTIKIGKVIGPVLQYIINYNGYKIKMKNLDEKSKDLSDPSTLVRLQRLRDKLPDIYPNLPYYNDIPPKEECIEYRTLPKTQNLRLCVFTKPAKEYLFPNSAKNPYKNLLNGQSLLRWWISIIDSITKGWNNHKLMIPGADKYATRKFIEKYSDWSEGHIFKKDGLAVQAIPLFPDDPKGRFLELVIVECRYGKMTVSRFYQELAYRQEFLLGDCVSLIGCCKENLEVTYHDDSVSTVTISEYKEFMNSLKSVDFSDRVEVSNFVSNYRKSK
SKKanGAS inh = S. pyogenes SKKanGAS growth inhibitors in kanamycin, primary screen, streptokinase expression inhibitor project, SKKanGAS strain, BacTiter-Glo luminescence; inhibition, % at 7.5 µM; 1.3% of 300,000 active; 6 h;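 active = mean replicate score, as percent of positive control median, at least 50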;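 also: strain carries kanamycin resistance gene driven by streptokinase promoter and grows in 40 µg/ml kanamycin; loss of luminescence reflects streptokinase promoter inhibition or plain growth inhibition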
Numbers stand for hits. Rows were chosen to be rich in hits. Some 3.9% of all compounds tested hit in one or more screens of this group.

`CCn1c(Sc2nc(C)nc3scc(-c4cccs4)c23)n[nH]c1=O` gave Platelet DG rel inactive, TPT1 inh inactive, PHOSPHO1 inh inactive, WT yeast gro inh 82, Rtt109 HAT inh inactive and SKKanGAS inh inactive.
Screening C/C(CCN1CCc2nc(-c3ccccc3)c(-c3ccccc3)cc2C1)=N\OC[C@@H](C)[C@H](OCc1ccccc1)C(C)C returned Platelet DG rel inactive, TPT1 inh inactive, PHOSPHO1 inh inactive, WT yeast gro inh 60.8 and SKKanGAS inh inactive.
`CC(C)OC(=O)N(C)c1ccc(C(O)(C(F)(F)F)C(F)(F)F)cc1` gave Platelet DG rel inactive, TPT1 inh inactive, PHOSPHO1 inh inactive, WT yeast gro inh inactive, Rtt109 HAT inh 55.2 and SKKanGAS inh inactive.
For NC(=O)C1CCN(C(=O)CCC(=O)c2ccc(F)cc2)CC1 the results were Platelet DG rel inactive, TPT1 inh inactive, PHOSPHO1 inh inactive, Rtt109 HAT inh inactive and SKKanGAS inh inactive.
For Nc1ccc(C(=O)NC23CC4CC(CC(C4)C2)C3)cc1 the results were Platelet DG rel inactive, TPT1 inh inactive, PHOSPHO1 inh inactive, Rtt109 HAT inh inactive and SKKanGAS inh inactive.
O=C(CCc1ccccc1)Nc1nnc(-c2ccc3c(c2)OCCO3)o1 was read as Platelet DG rel inactive, TPT1 inh inactive, PHOSPHO1 inh inactive, WT yeast gro inh inactive, Rtt109 HAT inh inactive and SKKanGAS inh inactive.
CCOc1ccc(NC(=O)CN(c2ccc([N+](=O)[O-])cc2)S(=O)(=O)c2ccccc2)cc1 was read as Platelet DG rel inactive, TPT1 inh inactive, PHOSPHO1 inh inactive, WT yeast gro inh inactive, Rtt109 HAT inh inactive and SKKanGAS inh inactive.
`CN1/C(=C\C(=S)Nc2ccccc2)C(C)(C)c2ccccc21` gave Platelet DG rel inactive, TPT1 inh inactive, PHOSPHO1 inh inactive, WT yeast gro inh 61.2, Rtt109 HAT inh inactive and SKKanGAS inh inactive.
For Cc1sc2nc(SCC(=O)c3cc(C)n(CC4CCCO4)c3C)n(C(C)C)c(=O)c2c1C (centres undefined) the results were Platelet DG rel inactive, TPT1 inh inactive, PHOSPHO1 inh 78.9, WT yeast gro inh inactive and SKKanGAS inh inactive.
For S=c1[nH]nc(-c2cccc(Cl)c2)n1Cc1ccccc1 the results were Platelet DG rel inactive, TPT1 inh inactive, PHOSPHO1 inh 69, WT yeast gro inh inactive, Rtt109 HAT inh inactive and SKKanGAS inh inactive.
Screening Cc1ccc(NC(=S)NNC(=S)NCc2ccccc2)cc1 returned Platelet DG rel inactive, TPT1 inh inactive, PHOSPHO1 inh 75, WT yeast gro inh inactive, Rtt109 HAT inh inactive and SKKanGAS inh inactive.
For Cc1cc(N2CCN(C)CC2)nc2ccc(NC(=S)N3CCN(c4ccc(F)cc4)CC3)cc12 the results were Platelet DG rel inactive, TPT1 inh inactive, PHOSPHO1 inh inactive, WT yeast gro inh inactive, Rtt109 HAT inh inactive and SKKanGAS inh inactive.
Screening COc1ccc2c(=O)c(-c3ccc(C)cc3)c(-c3ccccc3)oc2c1 returned Rtt109 HAT inh inactive.
Screening COc1ccc(-c2csc(NC(=O)c3ccc(S(=O)(=O)N4CCc5ccccc5C4)cc3)n2)cc1 returned Platelet DG rel inactive, TPT1 inh inactive, PHOSPHO1 inh inactive, WT yeast gro inh inactive, Rtt109 HAT inh inactive and SKKanGAS inh inactive.
For Cc1ccc(SC(C)C(=O)Nc2ccccc2-c2ccccc2)cc1 (centres undefined) the results were Platelet DG rel inactive, TPT1 inh inactive, PHOSPHO1 inh inactive, WT yeast gro inh 78.3, Rtt109 HAT inh inactive and SKKanGAS inh inactive.
`COc1ccc(-c2ccc(C(=S)N3CCN(C(C)=O)CC3)o2)cc1` gave Platelet DG rel inactive, TPT1 inh inactive, PHOSPHO1 inh 85.4, WT yeast gro inh inactive, Rtt109 HAT inh inactive and SKKanGAS inh inactive.
For O=C(/C=C\Nc1ccc2c(c1)OCO2)c1ccccn1 the results were Platelet DG rel 58, TPT1 inh inactive, PHOSPHO1 inh inactive, WT yeast gro inh inactive, Rtt109 HAT inh inactive and SKKanGAS inh inactive.
For COc1ccc(N2CCN(Cc3csc(C)c3-c3ccc(C)cc3)CC2)cc1 the results were Platelet DG rel inactive, TPT1 inh inactive, PHOSPHO1 inh inactive, Rtt109 HAT inh inactive and SKKanGAS inh inactive.
COc1cccc(NC(=O)C2CC(=O)n3cnnc3S2)c1 (centres undefined) was read as TPT1 inh inactive, PHOSPHO1 inh 103, WT yeast gro inh inactive and Rtt109 HAT inh inactive.
Screening COc1cc2c(cc1OC)[C@@H](NC(=O)CCC1CCCCC1)[C@H](O)C2 returned Rtt109 HAT inh inactive.
For CCCCCOC(=O)c1ccc(NC(=O)c2ccco2)cc1 the results were Platelet DG rel inactive, TPT1 inh inactive, PHOSPHO1 inh inactive, WT yeast gro inh 70, Rtt109 HAT inh inactive and SKKanGAS inh inactive.
`CCCCNC(=S)N(C)/N=C/c1c(F)c(F)c(F)c(F)c1F` gave Platelet DG rel inactive, TPT1 inh inactive, PHOSPHO1 inh inactive, WT yeast gro inh 59.8, Rtt109 HAT inh inactive and SKKanGAS inh inactive.
`O=C(Cn1cc(C(=S)N2CCOCC2)c2ccccc21)N1CCOCC1` gave Platelet DG rel inactive, TPT1 inh inactive, PHOSPHO1 inh inactive, WT yeast gro inh inactive, Rtt109 HAT inh inactive and SKKanGAS inh inactive.
Cc1nc2ccc(C(=O)OCC(=O)N(C)c3ccccc3)cc2nc1C was read as Rtt109 HAT inh inactive.
For CC(OC(=O)c1ccc(NC(=O)CC#N)cc1)C(=O)NCCC1=CCCCC1 (centres undefined) the results were Rtt109 HAT inh inactive.
Screening Clc1nc(-c2cccnc2)nc2scc(-c3ccccc3)c12 returned Platelet DG rel inactive, TPT1 inh inactive, PHOSPHO1 inh inactive, WT yeast gro inh 77, Rtt109 HAT inh inactive and SKKanGAS inh inactive.
Screening Cc1ccc2nc(N3C(=O)C(O)=C(C(=O)c4cc5ccccc5o4)C3c3cccs3)sc2c1 (centres undefined) returned Platelet DG rel inactive, TPT1 inh inactive, PHOSPHO1 inh inactive, WT yeast gro inh inactive, Rtt109 HAT inh inactive and SKKanGAS inh 104.
`O=C(C1CCN(S(=O)(=O)c2cccc3nsnc23)CC1)N1CCc2ccccc21` gave Platelet DG rel inactive, TPT1 inh inactive, PHOSPHO1 inh inactive, WT yeast gro inh inactive, Rtt109 HAT inh inactive and SKKanGAS inh inactive.
Screening CC(C)C(c1nnnn1C(C)(C)C)N1CCC(Cc2ccccc2)CC1 (centres undefined) returned Platelet DG rel inactive, TPT1 inh inactive, PHOSPHO1 inh inactive, WT yeast gro inh 72.6, Rtt109 HAT inh inactive and SKKanGAS inh inactive.
For COc1ccc2c(c1)c(C(=O)CN1CCOCC1)c(C)n2C the results were Platelet DG rel inactive, TPT1 inh inactive, PHOSPHO1 inh inactive, WT yeast gro inh inactive, Rtt109 HAT inh inactive and SKKanGAS inh inactive.
Screening Cc1cc(-c2csc(N)n2)c(C)n1C returned Platelet DG rel inactive, TPT1 inh inactive, PHOSPHO1 inh 86, WT yeast gro inh inactive, Rtt109 HAT inh inactive and SKKanGAS inh inactive.
